# PMC4336329 (PLoS ONE, 2015)
# In all, about 310,000 compounds went through this assay and about 14,000 (4.5%) showed an effect of 50% or more. Effects have a minus sign here. Only a selection was taken, and strong results are over-represented in it overall.
# Biological target: human ether-à-go-go-related gene (hERG) potassium channel (human, UniProt Q12809)
# Experiment: primary screen, population patch clamp on CHO cells stably expressing hERG; higher = less effect of the substance
# 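Further: peak tail current of the secondary pulse compared with the same well before compound.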
# Sequence of human ether-à-go-go-related gene (hERG) potassium channel (Q12809 whole entry, looked up): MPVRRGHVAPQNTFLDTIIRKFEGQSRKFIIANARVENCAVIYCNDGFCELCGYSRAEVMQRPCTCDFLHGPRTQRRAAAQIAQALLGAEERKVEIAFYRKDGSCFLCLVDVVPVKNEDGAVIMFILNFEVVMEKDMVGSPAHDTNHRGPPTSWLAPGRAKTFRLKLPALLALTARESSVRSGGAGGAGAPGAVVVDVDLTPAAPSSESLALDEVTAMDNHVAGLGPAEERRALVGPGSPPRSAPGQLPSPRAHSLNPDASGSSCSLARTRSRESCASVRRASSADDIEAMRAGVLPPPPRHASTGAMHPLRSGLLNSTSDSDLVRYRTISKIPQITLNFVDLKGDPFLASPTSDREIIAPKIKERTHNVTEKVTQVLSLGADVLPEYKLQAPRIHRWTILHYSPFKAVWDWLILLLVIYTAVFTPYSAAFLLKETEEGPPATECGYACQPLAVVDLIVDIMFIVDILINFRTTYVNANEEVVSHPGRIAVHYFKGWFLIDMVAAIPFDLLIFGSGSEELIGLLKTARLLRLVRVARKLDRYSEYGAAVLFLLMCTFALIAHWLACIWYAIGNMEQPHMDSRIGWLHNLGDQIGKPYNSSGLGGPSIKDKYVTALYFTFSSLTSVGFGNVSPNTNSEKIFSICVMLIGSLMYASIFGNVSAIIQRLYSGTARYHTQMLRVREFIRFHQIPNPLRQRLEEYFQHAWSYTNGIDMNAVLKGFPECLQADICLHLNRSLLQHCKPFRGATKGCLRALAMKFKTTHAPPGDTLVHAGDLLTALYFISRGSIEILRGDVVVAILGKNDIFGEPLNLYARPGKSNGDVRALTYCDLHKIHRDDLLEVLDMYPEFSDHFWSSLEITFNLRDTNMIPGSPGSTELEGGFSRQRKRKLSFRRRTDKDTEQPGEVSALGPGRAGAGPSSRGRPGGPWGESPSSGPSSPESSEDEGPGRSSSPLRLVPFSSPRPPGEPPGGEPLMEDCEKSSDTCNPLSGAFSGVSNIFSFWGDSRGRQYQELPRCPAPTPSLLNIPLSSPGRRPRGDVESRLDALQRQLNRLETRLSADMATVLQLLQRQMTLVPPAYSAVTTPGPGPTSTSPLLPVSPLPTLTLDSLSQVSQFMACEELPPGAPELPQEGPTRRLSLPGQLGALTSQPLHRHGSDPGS
row,SMILES,"hERG current change (%, negative = inhibition) at 10uM [%]"
1,O=C(O)c1ccccc1C(=O)Nc1ccc(Br)c(C(F)(F)F)c1,-70.6
2,O=C(Nc1ccc(S(=O)(=O)N2CCCC2)cc1)c1cccc(OC(F)F)c1,-54.3
3,C=CCN(C(=O)CSc1nc2ccsc2c(=O)n1Cc1ccccn1)c1ccccc1,-19.4
4,O=C(Nc1ccc(N2CCN(C(=O)c3ccco3)CC2)c(Cl)c1)c1c(F)c(F)c(F)c(F)c1F,-32.1
5,NC(=O)N/N=C/c1cc(Br)ccc1OCC(=O)NCc1ccccc1,-6.43
6,CCOC(=O)C1=C(N)Oc2ccc3ccccc3c2C1c1cccnc1 (centres unmarked),0.98
7,COC(=O)N1N=C(c2ccc(Br)cc2)CC1(O)C(F)(F)F (centres unmarked),-1.71
8,COc1ccc(P(=O)(COc2ccc([N+](=O)[O-])cc2)c2ccc(OC)cc2)cc1,-71
9,CCOC(CNC(=O)c1ccc2nc(N3CCC(C)CC3)sc2c1)OCC,10.6
10,O=C(c1cccc(F)c1)N1CCN(c2cc(N3CCCCC3)c(F)cc2[N+](=O)[O-])CC1,0.466
11,O=C(NCCCN1CCCC1=O)C(=O)NCC1OCCCN1S(=O)(=O)c1cc(F)ccc1F (centres unmarked),23.8
12,CC(=O)C1=C(c2ccccc2)NC(=O)NC1c1ccc(O)c(Cl)c1 (centres unmarked),17.6
13,COc1ccc(Cl)cc1N(CC(=O)NC1CC1)S(=O)(=O)c1ccc(C)c([N+](=O)[O-])c1,11.9
14,CSc1ccc(C(=O)C2CCCN(C(=O)Cn3cnnn3)C2)cc1 (centres unmarked),-12.8
15,CCOC(=O)c1cnc(-n2nc(C)cc2C)nc1NC1CCCC1,-26.2
16,CC(=O)c1cc(CC=C(C)C)c(O)cc1O,-3.51
17,O=C(CCCc1ccccc1)Nc1ccnn1C1CCN(Cc2ccc(Cl)cc2)CC1,-74.8
18,Cc1cc(NC(=O)Cn2c(=O)n(CCCCC(=O)NC3CCN(Cc4ccccc4)CC3)c(=O)c3ccccc32)n[nH]1,26.5
19,CCCc1[nH]nc2c1C(c1ccsc1)C(C#N)=C(N)O2 (centres unmarked),-7.53
20,CCCCn1c(=S)[nH]c2ccccc2c1=O,13.7
21,CC12CCC(=O)N1C(C(=O)Nc1ccc(SC(F)F)cc1)CS2 (centres unmarked),-57.6
22,CCOc1ccc(N2CC(C(=O)NCCCc3ccccc3)CC2=O)cc1 (centres unmarked),-51.2
23,CCC(C)Nc1nc2c(c(=O)n(C)c(=O)n2C)n1Cc1ccc(Cl)cc1 (centres unmarked),-7.45

row,SMILES,"hERG current change (%, negative = inhibition) at 10uM [%]"
1,COCC(=O)Nc1ccc(F)cc1,18.6
2,O=C(NCCCN1CCOCC1)/C(=C/c1cccs1)NC(=O)c1ccccc1,-21.8
3,O=C1CSC(=S)N1Cc1cccnc1,-2.25
4,CC1(C(=O)N2CCC(CC3CC(c4cccc(Br)c4)=NO3)(C(=O)NCC3CCCCC3)CC2)CC1 (centres unmarked),-20.1
5,O=C(/C=C/c1ccc([N+](=O)[O-])cc1)NCCSCc1ccco1,-61.3
6,COc1cccc(NC(=O)CN2C(=O)COc3ccc(S(=O)(=O)N4CCOCC4)cc32)c1,15.6
7,Cc1ccc(S(=O)(=O)N(C)c2ccc(OC(=O)CN3C(=O)NC4(CCCC4)C3=O)cc2)cc1,-14.4
8,Cc1ccc(-c2csc(NC(=O)CCNC(=O)c3ccco3)n2)cc1,5.76
9,OC(C#Cc1ccccn1)c1cccs1 (centres unmarked),3.9
10,CC1=NN(C(N)=S)C(=O)C1N=Nc1cccc(Cl)c1 (centres unmarked),17.2
11,O=C(Nc1ccnn1C1CCN(Cc2ccc(CO)o2)CC1)c1ccccc1,1.16
12,CC1CC(C)CN(C(=O)c2ccc(Br)c(S(=O)(=O)N3CCOCC3)c2)C1 (centres unmarked),-26.6
13,C[C@H]1CN=C(Nc2ccccc2)N1CC1CCC1,-0.391
14,O=C(CCSc1ccccc1)N1CCCC1,10.9
15,OCCCNc1cc(-c2ccnc(Nc3cccc(Cl)c3)n2)ccn1,-30.3
16,OCCOCCNc1ncnc2c1cnn2-c1ccccc1,9.79
17,CC1CCC2CCCCC2N1C(=O)c1cc([N+](=O)[O-])cc([N+](=O)[O-])c1 (centres unmarked),2.18
18,CCCCCCCCn1c(=O)c(C(=O)OC)c(N)c2ccccc21,3.02
19,Cn1cccc1/C=N\NC(=O)C1COc2ccc(C(C)(C)C)cc2O1 (centres unmarked),-3.42
20,CCOC(=O)c1ccc(NC(=O)C2C3C=CC(C3)C2C(=O)O)cc1 (centres unmarked),4.67
21,CC(C)(CC(=O)O)CC(=O)Nc1ccc2c(c1)ncn2CCc1ccccc1,15.8
22,CCn1cc(C(=O)NCc2ccccc2)c(=O)c2cc(F)c(N3CCN(C(=O)c4ccco4)CC3)cc21,-39.6
23,COc1cccc(NC(=O)N2CCCC2C(=O)Nc2ccc3c(c2)OCO3)c1 (centres unmarked),15.8

row,SMILES,"hERG current change (%, negative = inhibition) at 10uM [%]"
1,CCOC(=O)c1c(NC(=O)C(C)N2CCN(C(=O)c3ccco3)CC2)sc2c1CCCC2 (centres unmarked),-56.1
2,CCn1c(NCc2cc(OC)c(OC)c(OC)c2)nc2ccccc21.Cl,-25.3
3,O=C(CSc1ccc2ccccc2c1)NC1CCCc2ccccc21 (centres unmarked),8.2
4,C=CCn1c(SCC(=O)N2CCOCC2)nc2c([nH]c3ccccc32)c1=O,-52.9
5,COc1cccc(CNc2ncc(-c3ccccc3)n2C)c1,-35.6
6,COc1ccc(-c2cc(CNS(=O)(=O)c3ccc(NC(C)=O)cc3)on2)cc1,18.6
7,CCN(CC)CCCN=Cc1c(O)n(Cc2ccc(F)cc2)c(=O)[nH]c1=O,-33.7
8,COc1ccc([C@H]2CC(=O)C=C(c3ccc4c(c3)OCO4)C2)cc1,-22.9
9,CC/C(=C\c1oc2cc3ccccc3cc2[n+]1CC)Nc1ccccc1.[I-],-78.1
10,COc1ccccc1N1CCN(CCN2C(=O)C3CCCCN3C2=O)CC1 (centres unmarked),4.39
11,CC1CC2=C(C(=O)O1)C(c1ccc(Cl)cc1)Nc1ccccc1N2 (centres unmarked),-6.21
12,C/C=C(\C)CN1CCC(n2nccc2NC(=O)CCOc2ccccc2)CC1,-31.5
13,O=C(CSc1ncc(-c2ccccc2)nn1)NCc1ccco1,-23.6
14,Cc1cccc(OCC(=O)N2CCN(S(C)(=O)=O)CC2)c1,11.2
15,CCOC(=O)C1CCCN(C(=O)COc2ccccc2O)C1 (centres unmarked),-1.94
16,CC(C)C(=O)Nc1ncc2c(n1)CC(c1cccs1)CC2=O (centres unmarked),-17.3
17,COc1ccc(/C=C(/NC(=O)c2ccccc2)C(=O)N2CCCCC2)cc1,-1.39
18,O=C(Nc1c(C(=O)N2CCOCC2)oc2ccccc12)c1ccccc1Cl,0.111
19,CC(C(O)c1ccc(O)cc1)N1CCC(Cc2ccccc2)CC1.O=C(O)C(O)C(O)C(=O)O (centres unmarked),-71.4
20,O=C(c1ccccc1)N1CCC(c2nc(-c3ccc(S(=O)(=O)N4CCOCC4)cc3)no2)CC1,-60.8
21,COc1ccc(C(=O)N/C(=C\c2ccco2)C(=O)NCc2cccnc2)cc1,-66.7
22,CC(=O)Nc1cccc(C(=O)Nc2ccc(S(=O)(=O)NC3=NCCCCC3)cc2)c1,17
23,O=C(CN(Cc1ccc(F)cc1)C(=O)CCC(=O)Nc1ccccn1)NCCc1ccccc1,-15.7

row,SMILES,"hERG current change (%, negative = inhibition) at 10uM [%]"
1,CC1(C(=O)N2CCC(CC3CC(c4ccc(Cl)cc4)=NO3)(C(=O)NCC3CCCCC3)CC2)CC1 (centres unmarked),-40.8
2,CCOC(=O)c1nn(-c2ccc(Cl)cc2)c(=O)c(C#N)c1C,5.94
3,O=S(=O)(Cc1ccccc1)Nc1ccc(F)cc1,7.05
4,Cc1c([C@@H]2C[C@H]3CN(Cc4cccc(Cl)c4)C(=O)[C@]34CCCN24)cnn1C,-45.5
5,COc1ccc(CNC(=O)C(=O)NCC2OCCN2S(=O)(=O)c2cccs2)cc1 (centres unmarked),-4.34
6,CN(C(=O)c1cccc(S(=O)(=O)N2CCCCC2)c1)C1CCS(=O)(=O)C1 (centres unmarked),2.39
7,CC(C)=CCN1CCN(Cc2cnc(-c3ccccc3)s2)CC1CCO (centres unmarked),-49.2
8,CCOC(=O)C1CCN(C(=O)Cn2nc(CC)n3cccc3c2=O)CC1,-0.254
9,COc1ccc(C2c3c(oc4ccc(Cl)cc4c3=O)C(=O)N2CCN2CCOCC2)cc1 (centres unmarked),-81.2
10,Cc1ccccc1C(=O)NC(=S)Nc1ccccc1C(=O)O,15.5
11,Nc1ccc(C#Cc2c(-c3ccsc3)oc3ccc(N4CCOCC4)cc23)cc1,5.98
12,CN(Cc1ccccc1)S(=O)(=O)c1ccc(N2CCCC2=O)cc1,-12.7
13,CCc1ccc2oc(C(=O)NCC(c3ccc(OC)cc3)N3CCCCC3)c(C)c2c1 (centres unmarked),-3.57
14,CCN(CC(=O)Nc1ccc(Cl)c(C(F)(F)F)c1)CC(=O)NC1CCS(=O)(=O)C1 (centres unmarked),-13.2
15,O=C(CC1SC(=O)N(Cc2ccccc2Cl)C1=O)Nc1nccs1 (centres unmarked),-5.31
16,CCOC(=O)c1cc2c(s1)-c1c(C)cccc1OC2,7.36
17,COc1ccc(Cn2c(=O)[nH]c3cc(C(=O)N4CCN(c5ccccc5)CC4)ccc3c2=O)cc1,9.23
18,O=C(c1ccccn1)N1N=C2/C(=C/c3ccc(F)cc3)CCCC2C1c1ccc(F)cc1 (centres unmarked),-54.3
19,C(=N\Nc1nc(-c2ccccc2)cs1)/c1ccncc1,-50.5
20,CCCCN(C)C(=O)C1CCN(c2ccc(S(=O)(=O)N3CCOCC3)cc2[N+](=O)[O-])CC1,-53.9
